# Bioassay records: PubChem BioAssay, Broad Institute
# LGR2 inh – blocks bursicon-induced cAMP signaling via Drosophila LGR2; HEK293 LGR2, CRE-luciferase, bursicon-stimulated, 4 h; inhibition, % at 9.99 µM; 380,000 tested, 0.35% active;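 active means drop in luminescence signal, shown as inhibition above about 50% in the replicate tests, limit read from the data, passing the limit was not always enough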;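 further: agonist challenge used bursicon conditioned medium at about half maximal strength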
# EBV LMP1 NFkB – Epstein-Barr LMP1 NF-kappaB reporter inhibition. inhibition, % at 12.5 µM. 350,000 tested, 0.69% active. LMP1-induced NF-kappaB luciferase reporter cells, luminescence; in the data active means inhibition above about 41%;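 further: 0% = neutral control wells and 100% = reference inhibitor control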
# Shn3 3UTR inh – inhibitors of Schnurri-3 3'UTR reporter in osteoblasts; Clone20 osteoblast Shn3 3'UTR firefly luciferase, 24 h; inhibition, % at 12.5 µM; 360,000 tested, 0.52% active;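 active means mean inhibition of at least 75% with every replicate also reaching 75%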;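 further: 0% = median of neutral control wells and 100% = pilot-screen positive control compound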
# MITF TRPM1 inh – inhibitors of MITF-driven TRPM1 promoter in melanoma cells | SK-MEL-5 TRPM1 promoter luciferase, 24 h | inhibition, % at 12.5 µM | 330,000 tested, 0.83% active | AID 488899;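 active means mean inhibition across replicates of 60% or more, whatever share of single replicates reaches that level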
# EWS-Fli inh – EWS/Fli transcriptional activity inhibition; A673 NR0B1-luciferase reporter, viability-normalised; inhibition, % at 12.6 µM; 350,000 tested, 0.67% active;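 active means mean inhibition of at least 50% after viability correction, with every replicate also passing that limit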;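 further: firefly luciferase signal divided by Alamar Blue viability fluorescence both relative to DMSO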
# PAX8 inh HTS – PAX8 transcriptional activity inhibition. RMG-I TPO-luciferase reporter, SteadyGlo, 24 h. inhibition, % at 12.6 µM. 360,000 tested, 1.2% active;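 active means mean replicate inhibition at least 60% with every replicate also reaching 60%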;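 further: luciferase light reporting Pax8 driven TPO promoter activity; plate controls were median of neutral control wells for no effect and mitoxantrone controls for full effect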
# Active calls of the source: *; ? = inconclusive; . = not tested or not shown. Rows were chosen to be rich in hits. Some 2.2% of all compounds tested hit in one or more screens of this group.
SMILES,LGR2 inh,EBV LMP1 NFkB,Shn3 3UTR inh,MITF TRPM1 inh,EWS-Fli inh,PAX8 inh HTS
Fc1cccc(-c2ccc(C3[C@@H]4CN(Cc5cccnc5)C[C@H]3N4)cc2)c1 (some centres not stated),-27.9,.,.,.,-1.4,-20.3
CCC(=O)N1CCC2(CC1)CN(CC1CCCCC1)[C@@H](CO)c1c2c2ccc(OC)cc2n1C,-32.3,.,.,.,-2.4,.
O=C(C[C@@H]1CC[C@@H]2[C@H](COC[C@@H](O)CN2S(=O)(=O)c2cccc(Cl)c2)O1)Nc1ccc(-c2ccccc2)cc1,-4.7,.,.,.,-0.7,83.0*
CCCCCCCCCn1c2c(c(=N)c3c1CCC3)CCC2,.,36.8,65.2,78.3*,.,.
Cn1cccc1-c1cc(C(=O)N/N=C/c2ccccc2Cl)[nH]n1,-82.5,5.7,-79.7,-95.1,.,-188.0
C[C@@H]1CN([C@@H](C)CO)C(=O)c2cc(NC(=O)NC3CCCCC3)ccc2O[C@H]1CN(C)S(=O)(=O)c1cccs1,-6.6,.,.,.,-5.8,.
COc1ccc(CN(C)C[C@@H]2OCCCC[C@H](C)Oc3ccc(N(C)C)cc3C(=O)N([C@H](C)CO)C[C@H]2C)cc1,9.7,.,.,.,3.9,-9.1
O=C(C[C@@H]1CC[C@H]2[C@@H](COC[C@@H](O)CN2C(=O)c2ccccc2)O1)N1CCc2ccccc2C1,-3.3,.,.,.,-9.7,-3.5
COc1ccc(S(=O)(=O)Nc2cccc(-c3ccc4nncn4n3)c2)cc1F,-2.5,5.6,21.3,7.4,56.4*,4.4
O=C(C[C@H]1C[C@H]2c3cc(NC(=O)NC4CCCCC4)ccc3O[C@H]2[C@H](CO)O1)NCc1ccccn1,-1.5,.,.,.,-0.4,-21.2
CC1(C)CN(O)CCN1O,-2.8,8.1,10.2,10.1,73.4*,17.2
O=C(Nc1ccc(Cc2ccncc2)cc1)c1cccc([N+](=O)[O-])c1,-9.5,-14.4,5.4,-5.1,-3.0,-17.1
C[C@@H]1CCCCO[C@H](CN(C)C)[C@@H](C)CN([C@@H](C)CO)C(=O)c2cc(NS(=O)(=O)c3ccc(F)cc3)ccc2O1,1.9,.,.,.,-2.0,-6.7
O=S(=O)(c1ccccc1)N1CCCCN2[C@H](CO)[C@H](c3ccc(-c4ccccc4F)cc3)[C@H]2C1,-10.7,.,.,.,13.9,114.0*
COc1ccc2c3c(n(C)c2c1)[C@H](CO)N(Cc1ccccc1)CC31CN(C(=O)Nc2cccc(F)c2)C1,3.5,.,.,.,4.3,.
C[C@H](CO)N1C[C@H](C)[C@H](CN(C)Cc2ccncc2)Oc2cc(C#CC(C)(C)O)ccc2S1(=O)=O,-2.7,.,.,.,-10.0,.
CCCN1CCN(C(=O)C2CCN(c3nnc(C)c4c(C)n(-c5ccc(C)cc5)nc34)CC2)CC1,6.1,-25.7,-6.0,16.4,.,46.9
O=[N+]([O-])c1cccnc1S(=O)(=O)c1ccccc1,11.5,-1.7,97.7*,23.3,43.7,110.1*
C[C@@H]1CN([C@@H](C)CO)C(=O)c2cccc(NC(=O)Nc3ccccc3)c2O[C@H]1CN(C)Cc1ccc2c(c1)OCO2,23.3,.,.,.,13.9,1.9
Oc1ccc(C[C@H]2CNC(=S)N2CC2CCCN2C[C@H](Cc2ccccc2)N2C[C@H](Cc3ccc(O)cc3)N(CC3CCCCCC3)C2=S)cc1 (some centres not stated),5.6,4.9,29.3,9.3,19.5,72.5*
COC1CC(C)C(OC)c2cc(O)cc(c2O)NC(=O)C(C)=CC=CC(C)C(OC(N)=O)C(C)=CC(C)C1OC (configuration not stated),15.9,47.8*,-0.6,71.5*,23.2,15.5
Oc1ccc(C[C@H]2CNC(=S)N2CC2CCCN2C[C@H](Cc2ccc(O)cc2)N2C[C@H](Cc3ccc(O)cc3)N(CC3CCCCC3)C2=S)cc1 (some centres not stated),8.9,-11.6,61.8,55.1,11.8,90.8*
Cc1noc(C)c1NC(=O)Nc1ccc2c(c1)CC(=O)N([C@@H](C)CO)C[C@@H](C)[C@H](CN(C)S(C)(=O)=O)O2,9.2,.,.,.,.,-20.9
COc1ccc(N(C(=O)CCl)C(C(=O)NCCc2ccccc2)c2cccs2)cc1 (configuration not stated),15.4,-3.0,95.7*,88.3*,41.7,113.1*
C[C@@H]1CCCCO[C@H](CN(C)CC2CC2)[C@@H](C)CN([C@H](C)CO)C(=O)c2cc(NS(=O)(=O)c3ccccc3)ccc2O1,3.3,.,.,.,.,-18.2
O=C1CN(Cc2ccccc2)C[C@@H]2[C@H](c3ccc(Br)cc3)[C@@H](CO)N12,3.6,.,.,.,3.9,-10.0
O=C(CCl)Nc1cccc(S(=O)(=O)NC2=NCCCCC2)c1,-6.2,-60.0,-13.9,75.6*,61.7*,45.3
COC(=O)CCn1nnc(-c2ccc(C(C)C)cc2)n1,.,?,70.0,68.3*,.,-3.4
